Experimental data published in ChEMBL document CHEMBL3988442, “University of Dundee, Small-Polar-MMV Screening Library” (2021).
Among all 48,000 compounds or so, about 13,000 (27%) showed an effect of 50% or more. The list shows a part of the results.

System: Wolbachia pipientis
Test: Anti-Wolbachia Cell-Based Screen
Assay type: functional
Set-up: scale not given: in the data most compounds retested in dose-response had high values
Conditions: 5 µM

Going from `O=C(NCc1cnc2n1CCN(Cc1ccoc1)C2)c1ccno1.O=C(O)C(F)(F)F` to `Cc1nc2c(c(NC(C)C)n1)CCN(C(=O)c1ccno1)CC2.O=C(O)C(F)(F)F`, the “Percent Effect” value falls from 0.5733% to -9.631%.

Going from `CC(=O)N1CCc2nc(-c3ccccc3)nc(NC(C)C)c2CC1` to `CC(C)Nc1nc(-c2ccccc2)nc2c1CCN(C(=O)CC#N)CC2`, the “Percent Effect” value rises from 96.01% to 98.77%.

Compared with `CC(C)Nc1nc(-c2ccccc2)nc2c1CCN(C(=O)C1CC1)CC2.O=C(O)C(F)(F)F`, `CC(C)Nc1ncnc2c1CCN(C(=O)Cc1ccccn1)CC2.O=C(O)C(F)(F)F` is lower in “Percent Effect” value: 99.02% for the first, 17.78% for the second.

Compared with `CC(=O)N1CCc2c(nc(N(C)C)nc2NC(C)Cc2cccs2)C1` (centres undefined), `CC(=O)N1CCc2nc(-c3ccc(F)cc3)nc(NC(C)C)c2CC1` is higher in “Percent Effect” value: 16.87% for the first, 94.36% for the second.

First: CSCC(=O)N1CCc2nc(C)nc(NCc3ccccc3)c2CC1
Second: CC(=O)NCC(=O)N1CCc2nc(-c3ccccc3)nc(C)c2CC1
The “Percent Effect” value of the first is higher: -12.22% for the first, -15.18% for the second.

Going from `Cc1nc2c(c(NC(C)C)n1)CCN(Cc1cccnc1)CC2.O=C(O)C(F)(F)F.O=C(O)C(F)(F)F` to `CN1CC(=O)N(c2cccnc2)CC12CCN(C(=O)c1cccnc1)C2.O=C(O)C(F)(F)F.O=C(O)C(F)(F)F` (centres undefined), the “Percent Effect” value rises from -13.98% to -6.437%.

Going from `Cc1nc(-c2ccc(F)cc2)nc2c1CCN(C(=O)CN(C)C)CC2` to `Cc1ccc(-c2noc([C@@H]3C[C@H](NC(=O)NC(C)C)CN3C)n2)cc1`, the “Percent Effect” value falls from 3.588% to -7.192%.

Compared with `Cc1ncsc1C(=O)NCc1cc2n(n1)CCN(C(=O)N(C)C)C2`, `CC(Oc1cc(Cl)cc(Cl)c1)C(=O)NCCC(=O)N(C)C` (centres undefined) is higher in “Percent Effect” value: -4.389% for the first, 99.28% for the second.

Going from `Cc1sc2nc(CCN)nc(N3CCN(S(C)(=O)=O)CC3)c2c1C` to `Cc1nc(N2CCC(C(O)c3nccn3C)CC2)c2c(C)noc2n1` (centres undefined), the “Percent Effect” value falls from 5.151% to 0.7849%.

Compared with `CN1CC(=O)N(c2ccccc2)CC12CCN(C(=O)c1ccnnc1)C2.O=C(O)C(F)(F)F` (centres undefined), `CN1CC(=O)N(c2ccccc2)CC12CCN(C(=O)c1cnccn1)C2.O=C(O)C(F)(F)F` (centres undefined) is higher in “Percent Effect” value: 94.6% for the first, 102.5% for the second.

Compared with `CN1CC(=O)N(c2cnn(C)c2)CC12CCN(C(=O)c1ccsc1)C2.O=C(O)C(F)(F)F` (centres undefined), `CN1CC(=O)N(c2ccsc2)CC12CCN(C(=O)c1ccccc1)C2.O=C(O)C(F)(F)F` (centres undefined) is higher in “Percent Effect” value: -13.31% for the first, 8.898% for the second.

Compared with `CCC(CC)C(=O)N1CCC2(C1)CN(c1ccccc1)C(=O)CN2C.O=C(O)C(F)(F)F` (centres undefined), `CC(Oc1ccccc1C(F)(F)F)C(=O)NCCC(=O)N(C)C` (centres undefined) is higher in “Percent Effect” value: -2.96% for the first, 4.179% for the second.

Compared with `Cc1ccsc1C(Cc1ccccc1)NC(=O)CSCC(N)=O` (centres undefined), `Cn1c(=O)ccn(CC(=O)NCC2Cc3ccccc3O2)c1=O` (centres undefined) is higher in “Percent Effect” value: -6.461% for the first, 4.727% for the second.

Compared with `COCCCOC1CN(C(=O)c2[nH]nc3c2CCCC3)C1`, `COc1cccc(CCC(=O)N2CCCCC2Cn2cccn2)c1` (centres undefined) is higher in “Percent Effect” value: -6.811% for the first, -6.08% for the second.

First: Cl.Cl.O[C@@H]1C[C@@](CNCC2CC2)(COc2cccnc2)C[C@@H]1O
Second: O=C(CCc1ccsc1)N1CCCCC1Cn1cccn1 (centres undefined)
The “Percent Effect” value of the first is lower: -8.613% for the first, 114.6% for the second.

Going from `CC(C)(C)c1cc(=O)[nH]c(-c2ccccc2CN2CCCCCC2)n1` to `CC(C)(C)c1cc(=O)[nH]c(-c2ccccc2CN2CCC[C@@H](O)C2)n1`, the “Percent Effect” value falls from 107.3% to -11.42%.

First: CC1(C)CCN(Cc2ccccc2-c2nc(C(C)(C)C)cc(=O)[nH]2)C1
Second: Cc1nnc2n1CCN(c1nc3ccccc3o1)C2
The “Percent Effect” value of the first is lower: -0.3128% for the first, 7.974% for the second.

Compared with `CCCN1CCC(CC(=O)N2CC(C)(C)[C@@](C)(O)C2)CC1`, `CCCN1CCC(CC(=O)N2CCC(C(O)c3nccn3C)CC2)CC1` (centres undefined) is higher in “Percent Effect” value: 2.3% for the first, 109.9% for the second.

First: CC(C)N1CCC(C(=O)N2CCC(C(O)c3nccn3C)CC2)CC1 (centres undefined)
Second: CC(C)N1CCC(CC(=O)N2CCC(C(O)c3nccn3C)CC2)CC1 (centres undefined)
The “Percent Effect” value of the first is higher: 119.5% for the first, 112.6% for the second.

Compared with `Cc1nc(N2CCC(C(O)c3nccn3C)CC2)c2cccnc2n1` (centres undefined), `Cc1nc(N2CCC(C(O)c3nccn3C)CC2)c2nc(C)oc2n1` (centres undefined) is higher in “Percent Effect” value: -5.3% for the first, 6.999% for the second.

Going from `CC(C)N1CCC(CC(=O)N2CCN(Cc3nccn3C)CC2)CC1` to `CC(C)n1ccnc1CN1CCCN(C(=O)CC2C=CCC2)CC1` (centres undefined), the “Percent Effect” value falls from 103.8% to 11%.

Compared with `CCn1ncnc1C(NC(=O)CC1CCN(C(C)C)CC1)C1CC1` (centres undefined), `CC(C)N1CCC(CC(=O)N2CCCCC2CCn2cccn2)CC1` (centres undefined) is higher in “Percent Effect” value: -0.6358% for the first, 17.49% for the second.

First: CCOc1ccccc1CN(CC)Cc1ccc(S(C)(=O)=O)cc1
Second: CC(Oc1ccc(S(C)(=O)=O)cc1)C(=O)NC(N)=O (centres undefined)
The “Percent Effect” value of the first is higher: 14.95% for the first, -0.9866% for the second.

First: CSc1ccc(NCC(=O)Nc2c(C)nn(C)c2C)cc1F
Second: CC(NC(=O)Cn1ccc(=O)n(C)c1=O)c1cc(F)ccc1F (centres undefined)
The “Percent Effect” value of the first is lower: -13.07% for the first, 123.1% for the second.

Compared with `Cn1c(=O)ccn(CC(=O)Nc2cnccc2O)c1=O`, `CC(NC(=O)Cn1ccc(=O)n(C)c1=O)c1ccccc1F` (centres undefined) is higher in “Percent Effect” value: -3.574% for the first, 122% for the second.

Going from `CC(NCCn1cccn1)c1ccccc1F` (centres undefined) to `O=C(CCc1ccccc1)N1CCCCC1Cn1cccn1` (centres undefined), the “Percent Effect” value rises from 17.82% to 99.73%.

First: CCS(=O)(=O)CC(=O)NC(C)c1ccc(F)cc1F (centres undefined)
Second: CCCNC(=O)C(C)Oc1ccc(F)cc1 (centres undefined)
The “Percent Effect” value of the first is higher: 5.956% for the first, -16.03% for the second.

Going from `CCCNC(=O)C(C)Oc1ccccc1` (centres undefined) to `CCNC(=O)C(C)Oc1ccc(N(C)S(C)(=O)=O)cc1` (centres undefined), the “Percent Effect” value rises from 7.787% to 35.45%.

Going from `CC(C)c1ccc(OCCC(=O)NCCC(=O)N(C)C)cc1` to `CC(Oc1cc(Cl)cc(Cl)c1)C(=O)NCCOCC(N)=O` (centres undefined), the “Percent Effect” value rises from 5.568% to 92.53%.

First: CC(Oc1cc(Cl)cc(Cl)c1)C(=O)NCCS(N)(=O)=O (centres undefined)
Second: Cc1ccc(-c2noc(C(C)NS(C)(=O)=O)n2)cc1 (centres undefined)
The “Percent Effect” value of the first is higher: 112.6% for the first, 98.3% for the second.

First: Cc1cnn(C2CN(C(C)c3nc(-c4ccccc4)no3)C2)c1 (centres undefined)
Second: O=C(CCc1cccs1)N1CCCCC1Cn1cccn1 (centres undefined)
The “Percent Effect” value of the first is lower: -0.8523% for the first, 8.16% for the second.

Going from `CSCCC(=O)N1CCCCC1CCn1cccn1` (centres undefined) to `CN(Cc1ccsc1)C(=O)CN1CCCCC1Cn1cccn1` (centres undefined), the “Percent Effect” value rises from -3.819% to -3.818%.
